This is part of a sample that, as a whole, favours compounds with a hit. Of some 83,000 tested, about 20% had one in any assay.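 Each cell line was grown in a 96-well plate and treated with one concentration of compound for 48 hours. Values below 10 were considered active.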 Values without a mark were called inactive. Calls of active or inactive are those of the source.

Common to all, as to test: NCI-60 one-dose screen, 48 h (100 = growth as untreated, 0 = no growth, -100 = all killed)
The subject of one experiment is HCT-15 colon. The following applies: 10 µM unless noted.
The subject of the next experiment is HT29 colon. The following applies: 10 µM unless noted.
The test system of another experiment is SNB-75 CNS. The following applies: 10 µM unless noted.
Another experiment deals with SNB-19 CNS. The following applies: 10 µM unless noted.
The test system of another experiment is U251 CNS. The following applies: 10 µM unless noted.
A further experiment has as its system PC-3 prostate. Particulars: 10 µM unless noted.
For the next experiment, the system named is SK-MEL-5 melanoma. Particulars: 10 µM unless noted.
A further experiment concerns UACC-62 melanoma. Particulars: 10 µM unless noted.
In a further experiment the test system is LOX IMVI melanoma. Particulars: 10 µM unless noted.
For the next experiment, the system named is SK-MEL-28 melanoma. Particulars: 10 µM unless noted.
Another experiment deals with SK-MEL-2 melanoma. The following applies: 10 µM unless noted.
A further experiment concerns EKVX NSCLC. Particulars: 10 µM.
A further experiment concerns SN12C renal. The following applies: 10 µM unless noted.
The next experiment has as its system UO-31 renal. Particulars: 10 µM unless noted.
A further experiment concerns TK-10 renal. The following applies: 10 µM unless noted.
The subject of a further experiment is ACHN renal. Particulars: 10 µM unless noted.
The subject of the next experiment is CCRF-CEM leukemia. The following applies: 10 µM.
Another experiment deals with MOLT-4 leukemia. Particulars: 10 µM unless noted.
The next experiment relates to A498 renal. Particulars: 10 µM unless noted.

`CCOc1ccccc1/C=N\N=C(N/N=C/c1ccccc1OCC)N/N=C/c1ccccc1OCC`: the growth in the experiment on HCT-15 colon is 13.5%; in the experiment with HT29 colon, -1.15% (active); in the experiment with SNB-75 CNS it was 22.3%; with SNB-19 CNS, 21.7%; in the experiment on U251 CNS, 13.4%; in the experiment with PC-3 prostate it was 3.92% (active). Moreover, the growth in the experiment with SK-MEL-5 melanoma was -52.6% (active); in the experiment on UACC-62 melanoma it was 16.1%; with LOX IMVI melanoma it was 8.71% (active); with SK-MEL-28 melanoma, 30.7%; with SK-MEL-2 melanoma, 4.07% (active); in the experiment on EKVX NSCLC it was 14.2%. Also, the growth was 15.4% in the experiment with SN12C renal; -8.3% (active) with UO-31 renal; 27.8% with TK-10 renal; 9.67% (active) in the experiment with ACHN renal; 16.7% in the experiment with CCRF-CEM leukemia; 27.7% in the experiment with MOLT-4 leukemia.

Regarding `C[C@@H](c1ccc2c(c1)[nH]c1ccc(Cl)cc12)c1nc2ccccc2[nH]1`, the growth in the experiment on HCT-15 colon was 96%; with HT29 colon it was 98%; in the experiment on SNB-75 CNS, 62.4%; with SNB-19 CNS, 92%; with U251 CNS, 98.4%; with PC-3 prostate it was 91.3%. For the same molecule, the growth is 95.3% in the experiment on SK-MEL-5 melanoma; 85.9% in the experiment with UACC-62 melanoma; 88.2% with LOX IMVI melanoma; 112% in the experiment on SK-MEL-28 melanoma; 108% in the experiment on SK-MEL-2 melanoma; 92.6% in the experiment with EKVX NSCLC. For the same molecule, the growth is 89.6% with SN12C renal; 56.6% with UO-31 renal; 136% in the experiment with TK-10 renal; 96.5% with ACHN renal; 111% in the experiment with A498 renal; 92.4% with MOLT-4 leukemia.

As to `O=C(/C=C1\C(=O)N(Cc2ccc([N+](=O)[O-])cc2)c2ccccc21)c1ccc(OCCN2CCCCC2)cc1`, the growth was -80.6% (active) with HCT-15 colon; -89.3% (active) with HT29 colon; 22.3% with SNB-75 CNS; 57.9% in the experiment on SNB-19 CNS; -46.5% (active) in the experiment with U251 CNS; -52.3% (active) in the experiment with PC-3 prostate. Besides, the growth in the experiment on SK-MEL-5 melanoma was 33.9%; with UACC-62 melanoma it was -74% (active); in the experiment with LOX IMVI melanoma, -82.7% (active); with SK-MEL-28 melanoma it was -51% (active); with SK-MEL-2 melanoma, -29.1% (active); in the experiment on EKVX NSCLC, 1.78% (active). Besides, the growth in the experiment with SN12C renal is -67% (active); in the experiment with UO-31 renal, -97.1% (active); in the experiment with TK-10 renal, -81.4% (active); in the experiment with ACHN renal, -98.6% (active); in the experiment on A498 renal, 56.6%; with MOLT-4 leukemia, -26.5% (active).

Consider `COc1cc(CNC(=O)CCCC/C=C/C(C)C)ccc1OCc1nnc(Nc2ccccc2F)o1`, for which the growth in the experiment with HCT-15 colon is 90.1%; in the experiment with HT29 colon, 89.9%; in the experiment on SNB-75 CNS, 57.8%; in the experiment on SNB-19 CNS, 58.6%; in the experiment with U251 CNS, 84%; with PC-3 prostate, 72.5%. The growth with SK-MEL-5 melanoma was 86.6%; with UACC-62 melanoma it was 65.5%; in the experiment on LOX IMVI melanoma, 83.4%; in the experiment on SK-MEL-28 melanoma it was 85.2%; in the experiment with SK-MEL-2 melanoma, 111%; with EKVX NSCLC, 77.1%. The growth in the experiment with SN12C renal was 70.5%; with UO-31 renal, 52.8%; in the experiment on TK-10 renal, 97.7%; in the experiment on ACHN renal, 56.1%; in the experiment on A498 renal, 92.5%; in the experiment on CCRF-CEM leukemia, 83%. Besides, the growth with MOLT-4 leukemia is 82%.

As to `Cc1nnc(/N=C2\NC(=O)/C(=C/C=C/c3ccccc3)S2)s1`, the growth was 37% in the experiment with HCT-15 colon; 92.8% in the experiment with HT29 colon; 66.5% in the experiment with SNB-75 CNS; 53.7% with SNB-19 CNS; 49.5% with U251 CNS; 39.2% in the experiment with PC-3 prostate. Moreover, the growth with SK-MEL-5 melanoma is 44.2%; in the experiment on UACC-62 melanoma, 46.1%; in the experiment with LOX IMVI melanoma, 44.3%; in the experiment with SK-MEL-28 melanoma it was 59.8%; in the experiment with SK-MEL-2 melanoma, 57.7%; in the experiment on EKVX NSCLC, 67.1%. In addition, the growth is 66.2% in the experiment on SN12C renal; 55.2% in the experiment on UO-31 renal; 70.3% in the experiment with TK-10 renal; 50.8% in the experiment on ACHN renal; 65.3% in the experiment with A498 renal; 29.8% in the experiment on CCRF-CEM leukemia. The growth with MOLT-4 leukemia is 43.7%.

Consider `Cc1ccc(NCc2cn(-c3ccc(C(=O)O)cc3)nc2-c2ccc(C(=O)O)cc2)cc1`, for which the growth is 110% with HCT-15 colon; 97.4% in the experiment with HT29 colon; 96.7% in the experiment with SNB-75 CNS; 104% with SNB-19 CNS; 97.1% in the experiment with U251 CNS; 106% in the experiment on PC-3 prostate. For the same molecule, the growth in the experiment on SK-MEL-5 melanoma is 108%; in the experiment with UACC-62 melanoma, 103%; in the experiment with LOX IMVI melanoma it was 94.6%; in the experiment with SK-MEL-28 melanoma, 112%; in the experiment with SK-MEL-2 melanoma, 94.3%; with EKVX NSCLC it was 106%. Besides, the growth with SN12C renal is 108%; with UO-31 renal, 90.6%; with TK-10 renal, 99%; with ACHN renal it was 108%; in the experiment on CCRF-CEM leukemia, 104%; in the experiment on MOLT-4 leukemia, 105%.

With `Cc1c(Cc2ccccc2)c(=O)oc2c(C)c(OCc3n[nH]c(=S)o3)ccc12`, the growth was 75.7% in the experiment on HCT-15 colon; 86.8% with HT29 colon; 71.4% with SNB-75 CNS; 85.8% in the experiment on SNB-19 CNS; 64.4% in the experiment with U251 CNS; 11.2% with PC-3 prostate. Moreover, the growth in the experiment with SK-MEL-5 melanoma is 83.8%; with UACC-62 melanoma, 90.4%; in the experiment on LOX IMVI melanoma it was 64.5%; with SK-MEL-28 melanoma it was 110%; in the experiment on SK-MEL-2 melanoma, 101%; with EKVX NSCLC, 79%. Besides, the growth was 67.8% in the experiment on SN12C renal; 94.8% in the experiment with UO-31 renal; 116% in the experiment with TK-10 renal; 89.2% in the experiment with ACHN renal; 67.3% in the experiment on A498 renal; 22.8% with CCRF-CEM leukemia. For the same molecule, the growth in the experiment on MOLT-4 leukemia is 19.8%.

For the molecule `COc1ccc(CN2C(=O)/C(=C\C(=O)c3ccc(OCCN4CCCC4)cc3)c3ccccc32)cc1`, the growth was 37.3% in the experiment on HCT-15 colon; 9.12% (active) in the experiment on HT29 colon; 73.2% in the experiment on SNB-75 CNS; 97.1% in the experiment with SNB-19 CNS; 87.3% in the experiment on U251 CNS; 84% with PC-3 prostate. The growth with SK-MEL-5 melanoma was 92.7%; with UACC-62 melanoma, 88.7%; in the experiment with LOX IMVI melanoma, 31.7%; in the experiment on SK-MEL-28 melanoma it was 103%; in the experiment on SK-MEL-2 melanoma, 103%; in the experiment with EKVX NSCLC, 96.4%. Also, the growth with SN12C renal was 49.8%; in the experiment with UO-31 renal it was 56.5%; in the experiment on TK-10 renal, 109%; with ACHN renal, 69.9%; with A498 renal, 88.8%; in the experiment with CCRF-CEM leukemia, 2.08% (active). For the same molecule, the growth with MOLT-4 leukemia is 5.57% (active).

(Values after PubChem BioAssay (NCI).)
